Compounds with a hit are over-represented: about 9.3% of the library has one in this group of screens.
SMN2 splice up: qHTS Assay for Enhancers of SMN2 Splice Variant Expression; HEK293 SMN2-luciferase splicing reporter, luminescence, 30-36 h; Potency, µM (series often up to 46.1 µM), hits mostly activators; 2.8% of 210,000 active; AID 1458, 2008; note: nearly all actives have a fitted effect of over 55% in size
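HEK293 cells carry an SMN2 […]–luciferase reporter in which exon 7 inclusion puts luciferase in frame. Cells were plated 10-12 h before compound addition, then incubated 30-36 h at 37C. ONE-Glo luminescence was read; sodium butyrate at 4.5 mM final served as control.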
ELG1 repair inh: qHTS screen for small molecules that inhibit ELG1-dependent DNA repair in human embryonic kidney (HEK293T) cells expressing luciferase-tagged ELG1; 2.3% of 330,000 active; HEK293T ELG1-luciferase reporter, luminescence, 16 h; DNA damage induced by 5-fluorouridine; Potency, µM (series often up to 46.1 µM), hits mostly inhibitors; note: nearly all actives have a fitted effect of over 55% in size
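Overnight (16 hr) co-exposure of 2,000 cells/well to 5-fluorouridine and compound at 37 °C preceded detection. Luciferase was quantified via ONE-Glo luminescence; loss of signal denotes inhibition.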
ELG1 genotoxic: qHTS screen for small molecules that induce genotoxicity in human embryonic kidney (HEK293T) cells expressing luciferase-tagged ELG1 | AID 504466, 2011 | 1.3% of 330,000 active | Potency, µM (highest dose often 46 µM), hits mostly activators | HEK293T ELG1-luciferase reporter, luminescence, 16 h; note: nearly all actives have a fitted effect of over 60% in size
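Genotoxic stress is detected as increased luminescence from luciferase-tagged ELG1 in HEK293T cells, measured with ONE-Glo after a 16 hr treatment at 37 °C.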
FLuc counter: qHTS profiling assay for firefly luciferase inhibitor/activator using purifed enzyme and Km concentrations of substrates (counterscreen for miR-21 project); Potency, µM (highest dose often 57.5 µM), most hits filed as inhibitors; purified FLuc, Km substrates, luminescence inhibition; 6.9% of 360,000 active; AID 588342, 2011; Luciferin 4-monooxygenase (Photinus pyralis), P08659; note: nearly all actives have a fitted effect of over 55% in size
Target sequence (P08659 whole entry, looked up): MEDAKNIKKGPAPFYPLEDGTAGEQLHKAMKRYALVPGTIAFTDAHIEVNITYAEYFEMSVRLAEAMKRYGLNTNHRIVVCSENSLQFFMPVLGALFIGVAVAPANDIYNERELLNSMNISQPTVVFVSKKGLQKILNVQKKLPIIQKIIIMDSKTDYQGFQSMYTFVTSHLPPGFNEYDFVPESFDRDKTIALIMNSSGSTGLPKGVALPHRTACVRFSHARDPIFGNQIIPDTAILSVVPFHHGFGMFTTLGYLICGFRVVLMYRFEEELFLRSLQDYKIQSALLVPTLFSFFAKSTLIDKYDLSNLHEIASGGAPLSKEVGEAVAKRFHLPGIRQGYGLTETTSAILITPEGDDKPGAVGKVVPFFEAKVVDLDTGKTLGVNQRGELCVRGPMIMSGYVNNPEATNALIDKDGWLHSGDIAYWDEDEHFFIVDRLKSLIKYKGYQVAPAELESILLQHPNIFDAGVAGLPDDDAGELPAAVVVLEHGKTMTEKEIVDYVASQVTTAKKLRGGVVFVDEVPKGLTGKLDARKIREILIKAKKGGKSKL
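Purified P. pyralis luciferase (10nM final) with 10uM D-luciferin and 10uM ATP (Km levels) in 50mM Tris acetate pH 7.5, 10mM Mg acetate, 0.01% Tween-20, 0.05% BSA; qHTS 6-point titration, ~60 µM downward; luminescence read.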
NPC1 prom act: qHTS Assay for NPC1 Promoter Activators; Huh7 NPC1 promoter luciferase reporter, 24 h; Potency, µM (titrated, usually from 9.22 µM), most hits filed as activators; 2.4% of 320,000 active; AID 485313, 2010; note: nearly all actives have a fitted effect of over 60% in size
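Readout is luciferase luminescence, reflecting NPC1 promoter activation in stably transfected Huh7 cells after 24 h compound exposure at 37 °C in reduced-serum medium with 10% FBS.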
Rab9 promoter act: qHTS Assay for Rab9 Promoter Activators. AID 485297, 2010. Huh7 Rab9 promoter-luciferase reporter, luminescence, 24 h. Potency, µM (series often up to 9.22 µM), actives largely listed as activators. 2.8% of 320,000 active; note: nearly all actives have a fitted effect of over 60% in size
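Steps: seed 1500 Huh7 Rab9-luc cells per well, rest 2 h at 37 °C; add compound in DMSO; incubate 24 h; add luciferase reagent, 10 min ambient; read luminescence.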
Large screens that a line does not name were inactive. Calls come from the whole dose curve; as a rule, active = well fitted curve in the direction sought with a large enough effect; inconclusive = small, poorly fitted or top-dose-only effect, or another doubt; inactive = no such curve, though single readings can be large; an effect the other way counts as inactive or inconclusive.

O=c1cc(CO)oc2ccccc12	none (no result: SMN2 splice up, FLuc counter, NPC1 prom act, Rab9 promoter act)
COc1ccc(C2SCC(=O)N2CCc2ccc(OC)c(OC)c2)cc1 (configuration not stated)	ELG1 repair inh 18µM (no result: SMN2 splice up)
CN(C)/C=C1\SC(=S)N(N2C(=O)C3C4C=CC(C4)C3C2=O)C1=O (configuration not stated)	none
Cc1c(O)ccc(C(=O)COc2ccc(F)cc2)c1O	ELG1 repair inh inconclusive, FLuc counter 12µM, NPC1 prom act inconclusive, Rab9 promoter act 5µM (no result: SMN2 splice up)
CCC(C)(O)C(=O)N[C@H]1CCCN1C(=O)/C=C/c1ccccc1 (some centres not stated)	ELG1 repair inh inconclusive (no result: SMN2 splice up, FLuc counter, NPC1 prom act, Rab9 promoter act)
COCCNC(=O)c1ccccc1NC(=O)CCSc1ccccc1	none
CCN(C(=O)c1cc2ccccc2oc1=O)c1ccccc1	ELG1 repair inh inconclusive, ELG1 genotoxic 9.2µM, FLuc counter 9.53µM, NPC1 prom act inconclusive, Rab9 promoter act inconclusive
CC1CCCN(C(=O)COC(=O)Cc2c(F)cccc2Cl)C1 (configuration not stated)	ELG1 repair inh inconclusive, ELG1 genotoxic inconclusive, FLuc counter 16.9µM, NPC1 prom act inconclusive, Rab9 promoter act inconclusive (no result: SMN2 splice up)
O=C(COC(=O)c1cc([N+](=O)[O-])ccc1N1CCOCC1)Nc1ncc(Cl)cc1Cl	ELG1 repair inh inconclusive (no result: SMN2 splice up)
COc1cccc(-c2noc(C3CCCN(C(=O)c4cccc(F)c4)C3)n2)c1 (configuration not stated)	none (no result: SMN2 splice up)
CN(C)S(=O)(=O)N1CCN(CC(O)COc2ccc3cc(Br)ccc3c2)CC1 (configuration not stated)	ELG1 repair inh 23µM
COc1ccc(/C=N/NC(=O)c2ccc3nc[nH]c3c2)c(OC)c1OC	none (no result: SMN2 splice up)
O=C(c1ccc(Br)o1)N1CCCc2ccccc21	none
Cc1nc2cc(NC(=O)c3ccc([N+](=O)[O-])s3)ccc2s1	ELG1 repair inh inconclusive, ELG1 genotoxic inconclusive, FLuc counter 3.8µM, Rab9 promoter act inconclusive (no result: SMN2 splice up)
CCCS(=O)(=O)N1CCC(n2c(C)nc3cccnc32)CC1	none (no result: SMN2 splice up, ELG1 repair inh, ELG1 genotoxic, NPC1 prom act, Rab9 promoter act)
O=C(Nc1ccccc1)Nc1ccc(Cl)c(S(=O)(=O)N2CCOCC2)c1	ELG1 repair inh inconclusive, FLuc counter inconclusive
O=C(NCc1cccs1)Nc1ccc(Cl)cc1	SMN2 splice up 10µM, ELG1 repair inh inconclusive, FLuc counter inconclusive, NPC1 prom act inconclusive, Rab9 promoter act inconclusive
CC(NC(=O)c1cccs1)C(S)c1ccccc1 (configuration not stated)	none (no result: SMN2 splice up)
CCc1ccc(C(=O)/C=C/c2cnn(C)c2C)s1	SMN2 splice up 13µM, ELG1 repair inh inconclusive, ELG1 genotoxic 13µM, FLuc counter 0.6µM, NPC1 prom act 4µM, Rab9 promoter act 3.5µM
O=C(CSc1ccccn1)Nc1ccc2c(c1)C(=O)c1ccccc1C2=O	SMN2 splice up 10µM, ELG1 repair inh inconclusive, ELG1 genotoxic 16µM, FLuc counter inconclusive, NPC1 prom act 2.8µM, Rab9 promoter act 4µM
CC1CCCCN1Cc1c(O)ccc2c(=O)c(-c3nc4ccccc4s3)c(N)oc12 (configuration not stated)	FLuc counter 12µM
NC(=O)c1ccccc1NC(=O)c1ccc(-c2ccc(Br)cc2)o1	none (no result: ELG1 repair inh, ELG1 genotoxic, FLuc counter, NPC1 prom act, Rab9 promoter act)
COc1ccc(-c2c(C(C)=O)c(C)nc3sc4c(c23)NC(c2ccccc2)NC4=O)cc1 (configuration not stated)	none
O=C(Nc1ccc(CN2CCOCC2)cc1)c1ccc(-c2ccc(Br)cc2)o1	ELG1 repair inh 18µM, FLuc counter inconclusive
